Assay outcomes as filed in PubChem BioAssay.
MCF10A rereplic: induces DNA re-replication in MCF 10a normal breast cells. AID 624296. MCF 10A DNA re-replication, Hoechst nuclear intensity, 48 h. Potency, µM (titrated, usually from 46.1 µM), for inactives: at the top dose activity, positive = re-replication, actives largely listed as activators. hit rate 2.9% among 350,000; note: potency is the fitted concentration of half-maximal effect; % of control where 0% means no effect; nearly all actives have a fitted effect of over 50% in size
SW480 rerep: induces DNA re-replication in SW480 colon adenocarcinoma cells; SW480 DNA re-replication, Hoechst DNA content imaging, 48 h; Potency, µM (highest dose often 46.1 µM), without a hit: at the highest dose re-replication activation, actives largely listed as activators; hit rate 1.8% among 340,000; AID 624297; note: potency is the fitted concentration of half-maximal effect; % of control where 0% means no effect; nearly all actives have a fitted effect of over 55% in size
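DNA re-replication was detected as more nuclei of elevated Hoechst intensity after 48 hr exposure to compound (23 nL pinned per well of 250 cells).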
BCR signal inh: blocks chronic active B-cell receptor signaling; ABC-DLBCL IkBa-CBG/CBR reporter, luminescence ratio, 4 h; Potency, µM (highest dose often 46.1 µM), without a hit: at the highest dose activity change, negative = inhibition, most hits filed as inhibitors; hit rate 0.05% among 340,000; AID 493014; active = well fitted inhibition curve with a large enough effect in the signal ratio, with a control signal flat, not every such curve was filed as active; inconclusive = small, poorly fitted or top-dose-only effect, or effect the other way, or a change in a side signal; the % refers to the signal ratio;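 note: potency is the fitted concentration of half-maximal effect; plate controls were basal doxycycline-induced cells for no effect and cells given 10 µM MG132 for full effect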
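Concentration-response series (up to 46 uM) were applied to TMD8 dual-reporter cells for 4 h at 37C with doxycycline. Green/red ratio, after filter-overlap correction, defined %Activity; red signal alone was normalised to basal cells and zero luminescence.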
VP16 counter: counter-screen for ROR gamma inhibitors: Gal4-VP16 reporter | Drosophila S2 Gal4-VP16 UAS-luciferase, luminescence, 20 h | Potency, µM (highest dose often 53.6 µM), for the others: top-dose activity, negative = inhibition, usual class: inhibitors | hit rate 3.5% among 310,000;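 note: Gal4-VP16 expression switched on by copper sulfate through the metallothionein promoter; potency is the fitted concentration of half-maximal effect; % is set by controls: 0 for no effect and ±100 for the full control effect; nearly all actives have a fitted effect of over 50% in size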
RORgamma inh: ROR gamma (mouse) transcription inhibition; Potency, µM (titrated, usually from 53.6 µM), for the others: at the top dose activity change, negative = inhibition, most hits filed as inhibitors; AID 2551; P51450; Drosophila S2 Gal4-RORgamma UAS-luciferase reporter, 20 h; hit rate 5.4% among 310,000; note: potency is the fitted concentration of half-maximal effect; % is set by controls: 0 for no effect and ±100 for the full control effect; nearly all actives have a fitted effect of over 60% in size
Target sequence (P51450 whole entry, looked up, the tested form may be a part): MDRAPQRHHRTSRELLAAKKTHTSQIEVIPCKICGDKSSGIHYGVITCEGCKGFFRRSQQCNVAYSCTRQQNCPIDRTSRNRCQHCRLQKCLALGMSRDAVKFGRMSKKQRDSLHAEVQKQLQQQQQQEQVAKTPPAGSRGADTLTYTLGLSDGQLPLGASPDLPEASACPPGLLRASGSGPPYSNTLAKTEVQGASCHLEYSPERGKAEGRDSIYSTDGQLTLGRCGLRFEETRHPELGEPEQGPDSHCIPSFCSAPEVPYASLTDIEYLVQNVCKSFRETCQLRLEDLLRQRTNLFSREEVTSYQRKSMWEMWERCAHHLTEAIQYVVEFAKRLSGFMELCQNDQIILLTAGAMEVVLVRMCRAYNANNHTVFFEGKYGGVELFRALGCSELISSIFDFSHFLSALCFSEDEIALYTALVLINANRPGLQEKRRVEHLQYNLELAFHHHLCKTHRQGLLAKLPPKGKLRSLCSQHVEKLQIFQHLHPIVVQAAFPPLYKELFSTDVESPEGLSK
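Schneider cells (Drosophila), stable Gal4 DBD–ROR gamma + UAS-luc; 1 hr cmpd preincubation; Cu2+ induction 700 uM final; 20 hr ambient; luminescence.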
Giardia kill: Giardia lamblia killing. AID 540267. hit rate 0.15% among 340,000. activity change, % at 7.66 µM, hits read low. Giardia lamblia trophozoite viability; in the data active = activity change below about -80%; inconclusive = between about -30% and that limit;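 note: parasites exposed to compound for two days anaerobically before the ATP read; % is set by controls: 0 for no effect and ±100 for the full control effect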
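Luminescence from cellular ATP indicates surviving trophozoites (100 cells/well) following 48 hrs anaerobic compound treatment at 37 deg C; signal develops 15-30 min at room temperature.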
* hit, by the source's call; ? = inconclusive; / = no result given; ! = not confirmed by another sample; [ ] = another dose, or the depositor's remark. In the library only some 8.3% were active in any assay of this set; here they are far more common. Unless noted, calls come from the whole dose curve; as a rule, active = well fitted curve in the direction sought with a large enough effect; inconclusive = small, poorly fitted or top-dose-only effect, or another doubt; inactive = no such curve, though single readings can be large; an effect the other way counts as inactive or inconclusive.

SMILES	MCF10A rereplic	SW480 rerep	BCR signal inh	VP16 counter	RORgamma inh	Giardia kill
O=CN1CCN(S(=O)(=O)c2ccc(Cl)c(C(=O)O)c2)CC1	-23.7%	-37.0%[1.84 µM]	-8.6%	-0.8%	13.2%	2.5
O=C(Nc1ccc2oc(-c3ccncc3)nc2c1)c1ccc([N+](=O)[O-])o1	4.11µM*	2.59µM*	?	-12.7%	-37.5%	-80.1*
CCOc1ccc(OCCCC(=O)Nc2nc3ccccc3[nH]2)cc1	-2.3%	-6.1%	2.8%	0.6%	-38.8%	5.1
COc1ccc(-c2cc(C(F)F)n3ncc(C(=O)N4CCCCC4)c3n2)cc1	?	?	-25.1%	-13.4%	?	4.6
CCC(C)c1ccccc1NC(=O)COC(=O)c1ccc2[nH]c3c(c2c1)CCCC3 (stereo not drawn)	8.2µM*	?	?	20µM*	5.6%	-2.6
Cc1ccc(/C=C/c2ccc3cccc(O)c3n2)s1	25.3%	?	?	?	14.1µM*	2.4
O=C(CN1CCOCC1)N/N=C/c1ccco1	-50.3%	?	0.5%	0.2%	-0.9%	-4.9
Oc1ccc(Br)cc1/C=N/n1c(-c2ccccc2)n[nH]c1=S	17.9%	1.4%	4.5%	/	/	11.9
Cc1ccc(-c2ccc(S(=O)(=O)N3CC(C)OC(C)C3)cc2)cc1 (stereo not drawn)	-5.0%	4.6%	5.2%	-0.5%	-16.0%	13.4
N#C/C(=C\c1c(Cl)cccc1Cl)c1nn(-c2ccccc2)c(-n2cccc2)c1C#N	16.4µM*	-7.3%	16.4%	2.7%	8.8%	5.9
CCOC(=O)c1c(NC(=S)Nc2ccc(C)cc2)sc2c1CCC2	4.5%	-4.7%	4.9%	?	6.31µM*	-0.2
COc1cccc(N/C=C/C(=O)c2ccc(Br)cc2)c1	22.9%	0.9%	/	/	/	-0.1
CC1(C)CC2CC(C)(CN2C(=O)c2ccc([N+](=O)[O-])cc2[N+](=O)[O-])C1 (stereo not drawn)	?	-18.1%	-0.5%	8.8%	-33.8%	11.3
CC12C=C(/C=C/c3ccc(Br)cc3)C(C)(C1)[C@H](c1ccc(Br)cc1)CC2=O (stereo partly drawn)	/	/	/	1.6%	1.1%	/
CC(C)c1nn2c(=O)cc(CSc3ccccc3NC(=O)c3ccccc3F)nc2s1	6.8%	-0.8%	?	6.2%	-3.8%	1.1
CCc1ccc(NC(=S)/N=C(\N)Nc2nc(C)c3cc(CC)ccc3n2)cc1	?	4.61µM*	-9.9%	7.08µM*	1.12µM*	-12.6
O=C(NCc1ccc(Cl)cc1)C1=Cc2cc(Cl)ccc2OC1	10.9%	1.7%	-0.5%	-19.9%	?	-8.6
CC(C)(C)c1ccc(OCC(=O)Nc2ccncc2)c(Br)c1	14.6µM*	-2.4%	-16.4%	?	?	-27.1
COc1cccc2ccc(/C=C/c3ccc4c(c3)OCO4)nc12	/	/	/	/	/	-9.9
COc1cc(N2N=C(c3ccccc3)CC2c2ccccc2)c(C=O)cc1C=O (stereo not drawn)	?	18.5%	3.1%	-3.6%	-20.2%	-4.0
O=S(=O)(Nc1ccc(O)c(Sc2nc3ccccc3s2)c1)c1ccc(Cl)cc1	20.6µM*	-135.6%	?	1.7%	2.9%	20.0
CC[C@@H]1/C=C(\C)C[C@H](C)C[C@H](OC)[C@H]2O[C@@](O)(C(=O)C(=O)N3CCCC[C@H]3C(=O)O[C@H](/C(C)=C/[C@@H]3CC[C@@H](O)[C@H](OC)C3)[C@H](C)[C@@H](O)CC1=O)[C@H](C)C[C@@H]2OC	/	/	/	?	17.6%	/
Cc1ccc(N(Cc2cc3ccccc3[nH]c2=O)S(=O)(=O)c2ccccc2)cc1	11.3%	2.9%	-12.3%	-2.7%	-0.3%	8.2
C[C@H]1NC(=O)[C@@]2(C)[C@H](c3ccccc3)[C@H]3COc4ccccc4[C@@H]3N2C1=O	-16.0%	10.9%	?	/	/	4.8
CC(C)c1ccc(OCc2nc(-c3ccccn3)no2)c(Br)c1	14.6µM*	-0.8%	?	-27.1%	-41.6%	-7.0
SMILES	MCF10A rereplic	SW480 rerep	BCR signal inh	VP16 counter	RORgamma inh	Giardia kill
O=C1NC[C@H](c2ccccc2)N(CCc2cccc3ccccc23)C1=O	-0.6%	-38.0%	-9.8%	-2.3%	-0.5%	-1.8
N#Cc1c(-c2ccc(Cl)cc2)cc(-c2ccccc2)nc1SCC(=O)O	1.1%	-4.5%	8.3%	-16.1%	?	-27.7
Cc1cc(C)nc(N/N=C/C=C/c2ccccc2)n1	-4.0%	?	?	7.94µM*	1.26µM*	7.0
O=C(Nc1cccc(Cl)c1)C1=Cc2cc(Cl)ccc2OC1	13µM*	7.7%	?	13.1%	40.1%	-1.2
CCOC(=O)c1c(NC(=S)Nc2ccc(F)cc2)sc2c1CCC2	?	-5.3%	?	?	10µM*	-21.8
CCc1ccc(C2CC(c3ccccc3)n3ncnc3N2)cc1 (stereo not drawn)	2.3%	8.8%	?	-4.0%	17.8µM*	27.6
O=C(Nc1ccc(Cl)c(Cl)c1)C1=Cc2ccccc2OC1	20.6µM*	3.1%	?	-14.2%	36.2%	-16.5
FC(F)(F)c1cnc(N/N=C/c2ccncc2)c(Cl)c1	-0.2%	-5.8%	-1.5%	?	12.6µM*	-18.0
COC(=O)c1ccc(Cn2nnc3c(=O)[nH]c(C4CCCN(S(=O)(=O)c5cccc(Cl)c5)C4)nc32)cc1 (stereo not drawn)	-0.5%	-22.8%	1.3%	-17.3%	20.6%	-5.3
CC(C)c1ccc(O)c(NC(=S)NC(=O)c2cccnc2)c1	?	1.3%	?	1.41µM*	0.708µM*	-2.5
COc1ccc(NC(=S)NC(=O)c2cccnc2)cc1	-1.4%	3.6%	-3.9%	?	11.2µM*	-7.5
CCC1Sc2ccc(S(=O)(=O)N3CCN(c4ccccc4)CC3)cc2NC1=O (stereo not drawn)	20.6µM*	?	-2.0%	-20.9%	?	-22.9
Cc1cccc(NC(=O)/C=C/c2ccc([N+](=O)[O-])s2)c1	2.31µM*	6.51µM*	?	3.16µM*	6.31µM*	1.1
O=[N+]([O-])c1ccc(OCc2nnc(-c3ccccc3)o2)cc1	-0.8%	-0.3%	?	-16.9%	21.3%	-23.7
CCc1ccc(S(=O)(=O)Nc2cc3c(cc2C)n(C)c(=O)n3C)cc1	?	-7.5%	?	7.08µM*	?	8.8
CCOC(=O)c1cnc2c(c(C)nn2CC)c1NC1CC1	0.9%	-2.4%	-4.8%	-13.6%	3.1%	-3.7
COc1ccccc1-c1cncnc1NCCc1cnc[nH]1	/	/	/	-2.0%	-4.0%	/
Cn1cccc1/C=C1\SC(=Nc2cccc(O)c2)NC1=O	9.2µM*	59.7%	?	?	3.16µM*	-8.3
CCc1n[nH]c(=S)n1/N=C/c1ccccn1	-5.8%	-0.1%	-3.7%	-2.9%	2.3%	-7.4
CCOc1ccc(C(C)NC(=O)Cc2ccccc2F)cc1OCC (stereo not drawn)	-3.1%	1.3%	8.7%	7.1%	46.0%	9.9
CCn1c(=O)cc(SCC(=O)NCc2ccc(Cl)cc2)c2ccccc21	/	/	-25.1%	/	/	/
